# Bioassay records deposited in PubChem BioAssay by several laboratories.
# FBA Mtb inh – Mtb FBA enzyme inhibitors, primary screen, biochemical, fluorescence, strain H37Rv; Fructose-bisphosphate aldolase (Mycobacterium tuberculosis (strain ATCC 25618 / H37Rv)), …; AID 588726, 2011; purified M. tuberculosis FBA, fluorescence read-out; inhibition, % at 1 µM; 2.3% of 360,000 active; in the data active means inhibition above about 27%;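 further: 0% = vehicle and 100% = reference inhibitor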
# Target sequence (P9WQA3 whole entry, looked up): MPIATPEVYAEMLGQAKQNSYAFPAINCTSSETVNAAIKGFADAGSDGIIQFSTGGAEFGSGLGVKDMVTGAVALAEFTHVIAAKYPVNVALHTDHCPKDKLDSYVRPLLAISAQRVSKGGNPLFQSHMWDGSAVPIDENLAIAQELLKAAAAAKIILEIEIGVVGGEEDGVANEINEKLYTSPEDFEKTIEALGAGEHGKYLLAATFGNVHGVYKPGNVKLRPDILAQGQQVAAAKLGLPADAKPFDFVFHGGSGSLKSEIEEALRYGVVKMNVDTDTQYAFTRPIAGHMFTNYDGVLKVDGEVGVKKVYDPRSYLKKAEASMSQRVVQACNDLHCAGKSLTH
# Anthrax LF prot – Bacillus anthracis LF protease inhibitors, primary screen, biochemical, multiplex microsphere, MLPCN library | Lethal factor (Bacillus anthracis), P15917 | multiplex microsphere protease cleavage assay | inhibition, % at 10 µM | 0.12% of 360,000 active | AID 588501, 2011; further: plate controls were buffer without enzyme for full effect and enzyme alone for no effect
# BoNT F protease – BoNT/F light chain protease inhibitors, primary screen, biochemical, flow cytometry, MLPCN library; Botulinum neurotoxin type F light chain protease (Clostridium botulinum); Multiplex microsphere protease cleavage assay; inhibition, % at 10 µM; 0.22% of 360,000 active; AID 588497, 2011; in the data active means inhibition above about 35%, passing the limit was not always enough; inconclusive means no clear call, values can overlap the other calls; further: plate controls were buffer without enzyme for full effect and enzyme alone for no effect
# Autofluor counter – counter-screen for toxin protease inhibitors: compound fluorescence; fluorescence intensity (concentration not given with the values); compound autofluorescence counterscreen, microsphere flow cytometry; hits give high values; 3.1% of 360,000 active; in the data active means fluorescence intensity above about 16000; inconclusive means no clear call, values can overlap the other calls
# GDH-TPI inh – GDH-TPI coupling enzyme inhibitors, primary screen, artefact control for M. tuberculosis FBA inhibitor project, biochemical, absorbance, full deck. GDH-TPI coupled enzyme counterscreen, NADH absorbance. inhibition, % at 4.8 µM. 1.2% of 360,000 active; in the data active means inhibition above about 30%;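 further: 0% = DMSO wells and 100% = wells lacking the enzyme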
# BoNT-A LC inh2 – BoNT/A light chain protease inhibitors, primary screen, biochemical, flow cytometry, MLPCN library | Botulinum neurotoxin type A light chain protease (Clostridium botulinum A str. ATCC 3502) | multiplex microsphere protease substrate cleavage | inhibition, % at 10 µM | 0.17% of 360,000 active | AID 588499, 2011; further: plate controls were buffer without enzyme for full effect and enzyme alone for no effect
# The depositor's hits bear a star; ? = inconclusive; . = not tested or not shown; + = active, no number. An excerpt weighted towards active compounds, which were near 6.7% of everything screened. Unless noted, no stated cut-off is given here; in the data, active means inhibition above about 30%; inconclusive means no clear call, values can overlap the other calls; inactive means below that.
SMILES,FBA Mtb inh,Anthrax LF prot,BoNT F protease,Autofluor counter,GDH-TPI inh,BoNT-A LC inh2
CCc1ccc(CNCCc2ccccc2F)cc1,0.7,-1.5,-8.3,2112,15.5,0.1
Cc1ccc2c(c1)c1nnc(SCC(=O)N3CCN(c4ccc(F)cc4)CC3)nc1n2CC(=O)O,-5.1,0.9,-4.8,2525,12.9,-0.7
CSc1ccc(S(=O)(=O)NCc2ccc(C)cc2)cc1,1.6,0.0,-1.0,23510*,1.9,-1.1
CCNC(=S)N1CCN(c2ccccc2OCC)CC1,2.1,2.1,7.0,2004,6.6,-0.1
CC(C)N(C(=O)[C@H]1C[C@H](CC(=O)NCCCN(C)C)C(=O)N2CCc3c([nH]c4cc(-c5ccco5)ccc34)[C@]12C)C(C)C,24.6,-6.6,-8.6,3164,13.5,-0.6
CC(C)(C)c1ccc(C(=O)NC(=S)Nc2nc3c(s2)CCCC3)cc1,6.3,-4.1,-2.9,1984,7.5,-0.2
Cc1ccc(N(CC(=O)N2CCOCC2)S(C)(=O)=O)cc1C,-0.9,1.2,1.1,20113*,-7.8,?
Cc1cc(C(=O)N2CCN(C(c3ccccc3)c3ccccc3)CC2)no1,0.2,-1.8,-5.3,23268*,2.5,-2.8
O=C(NNS(=O)(=O)c1ccccc1[N+](=O)[O-])c1cccc(Br)c1,2.2,-1.2,1.2,3747,-3.5,0.8
CCN(CC)S(=O)(=O)c1cc(NC(=O)COC(=O)CCc2nc3ccccc3s2)ccc1C,-3.1,-4.9,-1.0,22825*,-11.7,?
COc1ccc(CCNC(=O)CSc2nnc(CNC(=O)c3c(F)cccc3Cl)o2)cc1OC,1.2,0.9,-1.1,5648,-2.6,1.0
CCOC(=O)c1sc(NC(C)=O)cc1C,4.6,-4.6,-0.8,5694,17.5,-0.9
O=C(N=c1nc2ccccn2s1)c1ccccc1,2.2,1.7,-0.1,11568,32.3*,0.3
NC(=O)c1cc2c(s1)-c1cc(Cl)ccc1SC2,1.1,2.2,?,4508,-3.4,?
O=C1CCCc2c1nn(-c1ccccc1)[n+]2[O-],0.0,-15.9,9.6,18962*,2.1,9.9
CCOC(=O)C1(Cc2cccc(OC)c2)CCCN(Cc2c(C)nn(C(C)C)c2C)C1 (stereo unspecified),5.9,6.2,1.3,3446,7.8,0.6
CC(C)Cn1cc(C(=O)N2CCC(C)CC2)c2c3ccccc3n(C)c2c1=O,25.8,-0.9,-4.5,3611,9.0,-1.1
Cc1ccc(OCCCCCCN2CCNCC2)cc1,21.7,14.2,-12.4,3054,3.1,-4.7
Cc1cc2ncn(/N=C/c3ccc(-c4ccccc4)o3)c2cc1C,0.9,-0.3,3.0,21563*,7.8,1.7
Cc1ccc(S(=O)(=O)N2CCOCC2)cc1NC(=O)COC(=O)c1ccc(Br)cc1,2.1,-3.2,-9.5,3455,-2.6,0.1
Cc1ccc(C2=NCC(=O)N(CC(=O)N3CCCCC3)c3sc(C)c(C)c32)cc1,-2.3,-0.3,-4.1,23432*,12.4,?
CCCCSc1nc2c([nH]1)c(=S)n(C)c(=O)n2C,-0.9,-1.4,8.2,4026,28.0,0.4
Brc1cc(Br)c2nc(-c3ccc(N4CCOCC4)cc3)ccc2c1,1.8,23.9,9.7,19443*,13.6,?
Cc1ccc2nc(-c3ccc(-c4ccccn4)s3)cn2c1,+,-11.2,3.8,5965,20.5,1.8
CCOc1cc(C2C(C(=O)OC)=CN(Cc3ccc(Cl)cc3)C=C2C(=O)OC)ccc1O,4.6,-7.5,48.0*,3776,-1.5,3.5
SMILES,FBA Mtb inh,Anthrax LF prot,BoNT F protease,Autofluor counter,GDH-TPI inh,BoNT-A LC inh2
N#Cc1cc(Oc2ccccc2)c(-n2nnc3ccccc32)cc1C#N,2.4,-4.3,8.6,3809,-6.8,-0.2
CCOc1ccc(-c2csc(NC(=O)C3CCCO3)n2)cc1 (stereo unspecified),1.5,-0.9,-3.4,21480*,-4.4,-2.1
O=C(NCCc1ccccc1)C(=O)NCC1OCCN1S(=O)(=O)c1ccc2c(c1)OCCO2 (stereo unspecified),0.3,-5.2,3.9,5005,-4.2,3.0
O=C(Oc1ccc2ccccc2c1)c1cncc(Br)c1,1.9,0.2,-6.8,11232,3.6,-0.3
Cn1nc(C(C)(C)C)cc1C(=O)Nc1nc2c(s1)C(=O)CC(C)(C)C2,7.0,0.7,1.7,22625*,40.1*,-0.4
O=C(O)CCNC(=O)CCCn1nnc2ccccc2c1=O,2.1,-10.9,-94.8,20247*,3.8,-18.8
